The results in this text go back to PMC4552634, “A New Set of Chemical Starting Points with Plasmodium falciparum Transmission-Blocking Potential for Antimalarial Drug Discovery” (PLoS ONE, 2015).

Among all 13,000 compounds or so, about 3,200 (25%) showed an effect of 50% or more. Some of the results follow.

The test concerns P. falciparum stage V gametocytes. Set-up: BacTiter-Glo ATP luminescence viability of purified stage V gametocytes in 384-well plates, per cent inhibition versus DMSO. The note with it: 48 h, 5 µM; inhibitor.
For `O=C(Nc1ccc(Cl)cc1)Nc1cccc(-c2ccc(-c3nc4ccccc4[nH]3)cc2)c1` [TCMDC-133182], the “% Inhibition” value is given as -15.2%. To `Cc1cc(C(=O)CN2C(=O)NC(C)(c3cccc4ccccc34)C2=O)c(C)n1Cc1ccco1` (stereo not drawn) [TCMDC-125264] belongs 12.34%.

With `O=C(Nc1cccc(-c2ccc(CN3CCCC3)cc2)c1)c1ccc(Cl)cc1` [TCMDC-132630], the “% Inhibition” value is recorded as 10.82%.

Consider `CC(=NNC(=S)NCCc1ccccn1)c1ccccn1` [TCMDC-137895], for which the “% Inhibition” value was 92.63%.

Regarding `CCOC(=O)c1ccc(NC(=O)NNC(=O)c2ccc(CCN3CCC(c4nc(COCC(F)(F)F)c(-c5ccc(F)cc5)o4)CC3)cc2)cc1` [TCMDC-131907], the “% Inhibition” value was 11.96%. To `CCOC(=O)c1ccc(NC(=O)N(Cc2ccc(-c3cccc(CN4CCNCC4)c3)cc2)C2CCN(Cc3ccccc3)CC2)cc1` [TCMDC-139636] belongs 111.5%; to `CCCOc1cc2c(cc1OCCC)C(C=Cc1ccc(Cl)cc1Cl)=NC(C)C2.Cl` (stereo not drawn) [TCMDC-137448], 86.79%; to `Oc1ccc2[nH]c(-c3ccc(F)cc3F)nc2c1CN1CCC(O)(c2ccccc2)CC1` [TCMDC-136532], -67.95%. As to `CC(NC(C)(C)C)C(O)c1ccc(Cl)c(C(F)(F)F)c1` (stereo not drawn) [TCMDC-137910], the “% Inhibition” value was -2.927%.

For `CCN1CCN(Cc2ccc(NC(=O)c3cc4ccc5cccnc5c4[nH]3)cc2)CC1` [TCMDC-125281], the “% Inhibition” value is 19.87%.

Regarding `CCCc1ccc2c(c1O)CCC(N(CCC)CCC)C2` (stereo not drawn) [TCMDC-138031], the “% Inhibition” value is -27.54%. Turning to `Brc1cc(Br)c2c(c1)C(NCCCNc1nc3ncccc3[nH]1)CCN2` (stereo not drawn) [TCMDC-140066], the “% Inhibition” value is given as -91.96%. The same measure for `CC1CN(c2ccc(C(=O)NCC3CC3)cc2NC(=O)OCc2ccccc2)CC(C)O1` (stereo not drawn) [TCMDC-134641]: 11.9%; for `Cc1ccc2c(C3=CCN(CCCCC4(C)C(=O)Nc5ccccc54)CC3)c(C)[nH]c2c1` (stereo not drawn) [TCMDC-141006]: -63.83%; for `Fc1ccc2[nH]c(-c3cccc(-c4ccc(CN5CCC(CCN6CCCCC6)CC5)cc4)c3)nc2c1` [TCMDC-133940]: 104.4%. The same measure for `COc1ccc(O)c(Cc2cnc3nc(N)nc(N)c3c2C)c1` [TCMDC-137998]: -28.9%.

For `Nc1nc(N)c2c(ccc3c2ccn3CCCC2CCCNC2)n1` (stereo not drawn) [TCMDC-138618], the “% Inhibition” value is given as 26.76%. The same measure for `FC(F)(F)c1ccc2c(NCCCNc3ccnc4cc(C(F)(F)F)ccc34)ccnc2c1` [TCMDC-137736]: 28.34%; for `COc1cccc(-c2cnc(N)c(-c3nc4ccc(C(F)(F)F)cc4[nH]3)c2)c1` [TCMDC-138790]: 13.24%. The same measure for `c1ccc(CNCc2cccc(-c3ccc(-c4nc5ccccc5[nH]4)cc3)c2)cc1` [TCMDC-132700]: 26.72%; for `COc1ccc(CNCc2ccccc2)cc1-c1ccc(S(=O)(=O)NCCN2CCCC2)s1` [TCMDC-132257]: 102.1%. The same measure for `O=C(NC1CC1)c1cnc(N2CCC(c3ccccc3)CC2)c(Cl)c1` [TCMDC-134605]: 18.88%. As for `CCCCCCCCc1c(C)[nH]c(C)c(Br)c1=O` [TCMDC-137437], the “% Inhibition” value was determined as 29.73%. Turning to `Cc1nc(-c2nc(N3CCC(C(N)=O)CC3)ncc2-c2ccsc2)sc1C` [TCMDC-125362], the “% Inhibition” value is recorded as 25.42%. Consider `Cl.Oc1cccc(Nc2nc(NCC3CCCO3)c3ccccc3n2)c1` (stereo not drawn) [TCMDC-123641], for which the “% Inhibition” value is reported as -25.34%.

As to `COc1ccc2nc3cc(Cl)ccc3c(Nc3ccc(Sc4ccc(Nc5c6ccc(Cl)cc6nc6ccc(OC)cc56)cc4)cc3)c2c1.Cl` [TCMDC-137673], the “% Inhibition” value is given as -84.83%.

Consider `COc1ccc(C(=O)N2CCN(c3ccc([N+](=O)[O-])c(NC4CC4)c3)CC2)cc1Br` [TCMDC-123659], for which the “% Inhibition” value was 105.4%. In the case of `O=C(NCCNc1ccnc(Nc2ccc(F)cc2)n1)c1cc2ccccc2s1` [TCMDC-133637], the “% Inhibition” value is recorded as -20.49%.

Take `O=C(/C=C/c1ccc(Cl)c(Cl)c1)N1CCC(CN2C3CCC2CC(c2c[nH]c4ccccc24)C3)CC1` (stereo not drawn) [TCMDC-139814]: the “% Inhibition” value is recorded as 116.4%. The same measure for `Nc1cccc(CNCc2cccc(-c3ccc(-c4nc5ccccc5[nH]4)cc3)c2)c1.O=C(O)C(F)(F)F` [TCMDC-132940]: -44.43%; for `CCN1CCN(c2cc(C)c3cc(NC(=O)c4ccc(Br)o4)ccc3n2)CC1` [TCMDC-123600]: 1.193%; for `CC(=O)Nc1cccc(C(=O)Nc2cccc(-c3cccc(-c4nc5ccc(F)cc5[nH]4)c3)c2)c1` [TCMDC-132137]: 91.99%. The same measure for `Cc1nn(C)c(C)c1CN(Cc1nc(-c2cccc(Oc3ccccc3)c2)oc1C)C1CC1` [TCMDC-124629]: 8.903%. The same measure for `Oc1cccc(Nc2ccnc3cc(-c4cc5ccccc5o4)ccc23)c1` [TCMDC-138287]: -55.42%. Consider `CC(C)CNCc1ccc(-c2ccccc2CNC2CCN(Cc3ccccc3)CC2)cc1` [TCMDC-140470], for which the “% Inhibition” value amounted to 78.66%. To `Cc1ccc(Nc2nc(C)cc(N3CCN(CCc4ccccc4)CC3)n2)cc1` [TCMDC-134023] belongs -10.5%. To `COc1cc(C(=O)Nc2cccc(-c3cn4ccc(C)cc4n3)c2)cc(OC)c1OC` [TCMDC-125384] belongs 26.29%; to `c1cncc(Oc2ccc(Nc3ccnc4cc(-c5cccc(CNCCN6CCOCC6)c5)ccc34)cc2)c1` [TCMDC-138492], 84.98%; to `O=[N+]([O-])c1ccc2nccnc2c1` [TCMDC-123943], 28.42%.

Consider `Cc1ccc2nc(C)cc(NC(=O)Nc3ccc(N(C)C)cc3)c2c1` [TCMDC-140108], for which the “% Inhibition” value is on record as -84.19%. The same measure for `O=C(Nc1cccc(-c2cc(-c3c(Cl)cccc3Cl)no2)c1)c1cnc2ccccc2c1` [TCMDC-136759]: 13.25%; for `CC(=O)c1cccc(NC(=O)C2c3ccccc3C(=O)N(CC(C)C)C2c2cccs2)c1` (stereo not drawn) [TCMDC-124756]: 54.72%; for `Cc1cccc(CCNC(=O)c2cc(Br)cc(N3CCN(c4ccncc4)CC3)c2)c1` [TCMDC-135149]: -71.81%. To `Cc1ccnc(NC(c2cccc(OCc3ccccc3)c2)c2ccc3cccnc3c2O)c1` (stereo not drawn) [TCMDC-125558] belongs 93.78%; to `COc1ccc2nc3cc(Cl)ccc3c(NCCCCNc3c4ccc(Cl)cc4nc4ccc(OC)cc34)c2c1` [TCMDC-138218], 112.4%; to `O=C(Nc1cccc(CN2CCN(Cc3cccc(O)c3)CC2)c1)c1ccc(Cl)c(Cl)c1` [TCMDC-134618], 76.18%.

On to `CCCCNc1ccc(C(=O)NC2CCN(C[C@H](O)c3ccnc4ccc(OC)cc34)CC2)cc1` [TCMDC-141038], for which the “% Inhibition” value is -7.518%.

On to `CCN(CC)CCCN(CCCN(CC)CC)c1cc(C)nc(Nc2ccc(Cl)cc2)n1` [TCMDC-137489], for which the “% Inhibition” value is 39.75%. The same measure for `c1ccc(CN2CCC(NCc3ccc(-c4cccc(CNC5CCCC5)c4)cc3)CC2)cc1` [TCMDC-140491]: 106.1%; for `Cc1ccc(CON2C(N)=NC(N)=NC2(C)C)cc1C` [TCMDC-131660]: 9.174%.

Consider `Cc1cc2nc(-c3ccc(C(=O)NC4CCN(Cc5ccccc5)CC4)s3)[nH]c2cc1C` [TCMDC-140513], for which the “% Inhibition” value was found to be 1.433%. Regarding `CCc1cn(C)c2c(N3CCCC3=O)cc(C(=O)N[C@@H](Cc3ccccc3)[C@H](O)CNC(C)(C)c3cccc(OC)c3)cc12` [TCMDC-135196], the “% Inhibition” value amounted to 90.21%. For `CN(CCCN(C)c1cc(NC(=O)c2cccc(F)c2)ccn1)Cc1cccc(O)c1` [TCMDC-134952], the “% Inhibition” value is -21.83%. To `O=C(Cn1c(CCc2cccc(F)c2F)nc(=O)c2cccnc21)N(Cc1ccc(-c2ccc(C(F)(F)F)cc2)cc1)C1CCN(C2CCSCC2)CC1` [TCMDC-136559] belongs 46.52%; to `CC1(C)CCCN(C(=O)c2cccc(-n3nc(-c4ccc(Cl)cc4)cc3N)c2)C1` [TCMDC-134042], -38.1%. To `O=C(Nc1ccc(-c2cccc(-c3nc4ccccc4[nH]3)c2)cc1)Nc1ccc2c(c1)OCO2` [TCMDC-133168] belongs -6.536%; to `Cc1ccc2c(=O)cc(CCc3cccc(F)c3F)n(CC(=O)N(Cc3ccc(-c4ccc(C(F)(F)F)cc4)cc3)C3CCN(C)CC3)c2n1` [TCMDC-141317], 107%. The same measure for `Cn1ccc(C(=O)Nc2ccc3c(c2)CN(Cc2ccc(N4CCCC4)o2)CCC3)n1` [TCMDC-134722]: -3.632%; for `CC(CCCCOCCc1ccccc1)NCC(O)c1cc(Cl)c(N)c(Cl)c1` (stereo not drawn) [TCMDC-132072]: 16.2%; for `CN1CCN(c2ccnc3ccc(NC(=O)Nc4cccc5c(Br)cccc45)cc23)CC1` [TCMDC-139347]: 3.223%.

Regarding `O=C(/C=C/c1ccccc1Cl)Nc1ccc(Br)c(OCCN2CCCCC2)c1` [TCMDC-140959], the “% Inhibition” value came to -53.57%. To `OC(CNCc1ccccc1Oc1ccccc1)c1cccc(C(F)(F)F)c1` (stereo not drawn) [TCMDC-140397] belongs 30.17%; to `CC1(C)N=C(N)N=C(N)N1OCCCOc1cc(Cl)ccc1Cl` [TCMDC-131679], 20.73%; to `COc1cc2cc(C(=O)Nc3ccccc3)c(N)nc2cc1OC` [TCMDC-123992], 12.69%. To `CC(=O)Nc1ccc(CN(Cc2ccc(F)cc2)Cc2ccc3c(c2)OCO3)cc1` [TCMDC-140255] belongs 12.12%. The same measure for `Cn1c(-c2ccccc2)cc2c3c(N)nc(N)nc3ccc21` [TCMDC-137985]: 110.7%; for `CC(C)N1CCC(N(Cc2ccc(-c3ccc(C(F)(F)F)cc3)cc2)C(=O)Cn2c(CCc3cccc(F)c3F)nc(=O)c3cccnc32)CC1` [TCMDC-136049]: 118.8%. Turning to `CN(C)c1cccc2c(S(=O)(=O)Nc3cccc(CCN4CCC(N5CCCCC5)CC4)c3)cccc12` [TCMDC-134066], the “% Inhibition” value was 76.83%. In the case of `c1ccc(CCNCc2cccc(-c3ccc(CNc4ccc5ncccc5c4)cc3)c2)cc1` [TCMDC-140724], the “% Inhibition” value is listed as 87.5%.
